Reference: ChEMBL document CHEMBL4513216, “Probing the Open Global Health Chemical Diversity Library for Multistage-Active Starting Points for Next-Generation Antimalarials” (ACS Infect Dis, 2020)
Out of some 69,000 compounds screened, about 8,600 (12%) showed an effect of 50% or more. This excerpt belongs to a sample that is enriched for strong results.

tested on: Plasmodium berghei; assay: Screen against P. berghei liver stage (PbLuc), transformed with Luciferase, at 10uM; type: functional, HepG2; details: tested at 10 uM

SMILES	INHIBITION [%]
CC(c1cccc(S(N)(=O)=O)c1)N(C)CCCOc1ccccc1 (stereo unspecified)	23.4
Cc1cccc(CN2C[C@@H]3CN(C(=O)c4ccsc4)C[C@@H]3C2=O)n1	23.6
CN(C)C(=O)[C@@H]1CCO[C@@H]2CCN(CCOCc3ccccc3)C[C@H]21	43.1
COc1ncnc(N)c1CNCc1ccccc1-n1cccn1	30.9
CC(C)(C)NC[C@@H]1CCC[C@@H]2CN(Cc3csnn3)C[C@@H]21	-39.2
CC1CN(C(=O)c2cccc(OCc3cscn3)c2)CCO1 (stereo unspecified)	39.75
Cc1cc(C)c(CNC(=O)CCC2CCCO2)c(=O)[nH]1 (stereo unspecified)	11.45
CCCn1ncc(C2CC(=O)NCc3nc4sc(C)cn4c32)c1C (stereo unspecified)	44.7
O=c1ccc2c([nH]1)CCC(NCc1ccc(F)cc1)C2 (stereo unspecified)	45.1
N#Cc1ccc(OCCNCCn2cccn2)cc1	27.6
CN(C)C(=O)c1cc(-c2cnc(N)nc2)nc2cc(F)ccc12	60.2
Cc1ccccc1C(=O)N1C[C@@H]2OCCN(c3ncccn3)[C@@H]2C1	-2.35
CNC(=O)c1[nH]nc2ccc(I)cc12	77.7
Cc1csc(NC(=O)CN(C)CCOc2cccc(F)c2)n1	1.05
c1cnn(CC2CCCCN2Cc2noc(C3CC3)n2)c1 (stereo unspecified)	-42.65
COc1cc(C)c(C(C)NC(=O)NCCCn2cncn2)cc1OC (stereo unspecified)	-19.4
Cc1cc(C)c2nc(C)cc(C(=O)NC(C)c3nnn[nH]3)c2c1 (stereo unspecified)	45.1
NC1CCc2nc(-c3cccnc3)nc(Nc3ccc(F)cc3)c2C1 (stereo unspecified)	63.85
Cc1nc(Nc2nnc(C)s2)cc(C2CCCN2c2ccncn2)n1 (stereo unspecified)	25.6
COc1ncccc1NC(=O)N(Cc1ccccn1)C1CC1	-47.6
Cn1nccc1CN1CCOC(c2ccc(-c3cncnc3)cn2)C1 (stereo unspecified)	23.8
Cc1ccc(Cl)cc1N1CCC(CNC(=O)CCn2ccnc2)C1 (stereo unspecified)	31.8
CCn1nc(C)c(-c2cncn2Cc2ccccc2CN(C)C)c1C	34.1
Cc1cc(=O)[nH]c(-n2nc(C)c(CCC(=O)Nc3nc(C)cs3)c2C)n1	68.2

SMILES	INHIBITION [%]
Cc1cc(NC(C)Cc2cccs2)n2nccc2n1 (stereo unspecified)	42.1
N#Cc1c(C2CC2)cc(-c2ccc(O)cc2)nc1N	-14.9
COC(=O)C1CCN(C(=O)c2nnc3ccc(Cl)cc3n2)CC1	52.4
c1ccc(C(CC2CN(Cc3c[nH]cn3)CCO2)c2ccccc2)cc1 (stereo unspecified)	72.1
Fc1cnc(N2CCOCC3(CCCN(c4cnccn4)C3)C2)nc1 (stereo unspecified)	-13.7
CO[C@@H]1CN(c2ccccc2)S(=O)(=O)[C@@]12CCN(CC1CC1)C2	22.2
COc1ccc(C(=O)N(C)Cc2nnc3ccccn23)cc1	-35.7
Cc1cccc(=O)n1CCC(=O)N1CC[C@@](O)(C2CCC2)[C@H](C)C1	47.6
CNC(=O)[C@@H]1C[C@H]2CN(Cc3ccco3)C[C@H]2N1C	-5.1
Cc1nn(C)c2ncnc(N3CCC(O)(CN4CCCC4)CC3)c12	30
O=C(NCc1ccccc1CN1CCOCC1)Nc1nncs1	-10.4
Nc1nc2c(c(NCc3nc(-c4ccncc4)n[nH]3)n1)CCCC2	-97.2
CCOc1ccc(C#N)cc1NCC(=O)NC(=O)NC	2.3
NC(=O)CCSCc1cc(Br)cc2cccnc12	-57.1
CCC(NC(=O)NCc1cccc(N(C)C)n1)c1nccs1 (stereo unspecified)	67.4
O=C(Cc1ccc2c(c1)CCO2)N1CCN(c2ccncc2)CC1	15.3
CCSc1nnc(CCNC(=O)OC(C)(C)C)o1	-17.3
N#Cc1ccccc1CN1C[C@H]2CC[C@@H](C1)N(CC1CCC1)C2=O	42.6
CC(C)c1n[nH]c(C2CN(C(=O)CCc3cscn3)CCO2)n1 (stereo unspecified)	-15.52
Cc1nc(CN(C)C(=O)NC(C)c2ccc3c(c2)OCCO3)cs1 (stereo unspecified)	31.2
Cc1nc(CN2CCCC(CCNS(C)(=O)=O)C2)c[nH]1 (stereo unspecified)	-1.53
CC(C)COC[C@@H]1CC[C@H]2[C@H](CCN2C(=O)c2ccncc2F)O1	13.5
Cn1cc(N2C(=O)CC[C@@H]3[C@H]2CCN3Cc2ccncc2)cn1	-10.4
CS(=O)(=O)c1cccc(OCC(=O)N2CCCC2c2ccccc2Cl)c1 (stereo unspecified)	85.2

SMILES	INHIBITION [%]
Cc1nc(C)c(C(=O)N2Cc3cc(F)ccc3CC2C)o1 (stereo unspecified)	-9.17
O=C(C1CCOC1)N1CCC2(CCN(Cc3nccs3)CC2)CC1 (stereo unspecified)	52
c1ccc2nc(NCC3(N4CCOCC4)CCSC3)cnc2c1 (stereo unspecified)	46.6
CCCc1cc(NC2CCc3nc(C(C)C)nn3C2)n2ncnc2n1 (stereo unspecified)	-5.65
CCCn1ncc(CN2C[C@@H]3CCCN3C[C@H]2Cc2ccccc2)c1C	57.5
O=C(c1ccco1)N1CCC2(CC1)C(=O)Nc1ccccc12	64.4
COc1nn(C)c2c1CCCN(C(=O)c1c[nH]cn1)C2	14
CC(CC1CC1)NCCCN1CCCN(C)CC1 (stereo unspecified)	-7.94
Cc1nn(C)c(N(C)C)c1CNCc1cccnc1-n1cncn1	26.1
Cc1cc(C)c2ncc(C#N)c(N3CCS(=O)(=O)CC3)c2c1	36.3
Cc1cccc(NC(=O)C(C)Oc2ccc3c(c2)OCO3)n1 (stereo unspecified)	53.7
CN(C)C(=O)c1n[nH]c2c1CN(Cc1nccs1)CC2	88
Cn1cc(CNC2CCS(=O)(=O)C2)c(-c2cc3ccccc3o2)n1 (stereo unspecified)	35
CC1(c2nccs2)CCN(C(=O)CCN2CCOCC2)CC1	23.3
CCc1ccc(O)c(C(=O)N2CCN(CC(=O)N(CC)CC)CC2)c1	56.6
COc1cc(Oc2ccc(C#N)cn2)ccc1CN1CCCC1	82.9
CNC(=O)c1cnc(C)nc1CCNC(=O)CCc1ccccc1	-0.232
CN(Cc1cnn(C)c1)C(=O)NCCc1ccc2c(c1)OCO2	-24.75
Cc1ccc2cc(CNCCN3CCCC3)c(=O)[nH]c2c1	39.7
c1ccc(OCCNC2CCN(c3ncccn3)CC2)cc1	-32.6
O=C([C@H]1C[C@H]2OCC[C@H]2N(C(=O)c2ccncc2)C1)N1CCCC1	-23.8
CN1CC[C@]2(CN(C(=O)[C@H]3CCCO3)C[C@H]2c2ccccc2)C1=O	4.02
CC(=O)N1CCCC1c1nccnc1NCc1cccnc1 (stereo unspecified)	-9.51
